Reference: publication PMC5540273 (PLoS ONE, 2017)
Like-named read-outs stand apart in the source and are kept apart here.

Columns and labels:
FLT3 = settings: concentration: 1 μM, replicates: in singlicate; n = 1
FLT4 = settings: concentration: 1 μM, replicates: in singlicate; n = 1
FRK = settings: concentration: 1 μM, replicates: in singlicate; n = 1
FYN = settings: concentration: 1 μM, replicates: in singlicate; n = 1
GAK = settings: concentration: 1 μM, replicates: in singlicate; n = 1
GCN2(Kin.Dom.2,S808G) = test system: T1, GCN2(Kin.Dom.2,S808G); settings: concentration: 1 μM, replicates: in singlicate; n = 1
T1 construct: gene EIF2AK4

GRK1 = settings: concentration: 1 μM, replicates: in singlicate; n = 1
GRK2 = test system: T2, GRK2; settings: concentration: 1 μM, replicates: in singlicate; n = 1
T2 construct: gene ADRBK1

GRK3 = test system: T3, GRK3; settings: concentration: 1 μM, replicates: in singlicate; n = 1
T3 construct: gene ADRBK2

GRK4 = settings: concentration: 1 μM, replicates: in singlicate; n = 1
GRK7 = settings: concentration: 1 μM, replicates: in singlicate; n = 1
GSK3A = settings: concentration: 1 μM, replicates: in singlicate; n = 1
GSK3B = settings: n = 1
HASPIN = test system: T4, HASPIN; settings: concentration: 1 μM, replicates: in singlicate; n = 1
T4 construct: gene GSG2

HCK = settings: concentration: 1 μM, replicates: in singlicate; n = 1
HIPK1 = settings: concentration: 1 μM, replicates: in singlicate; n = 1
HIPK2 = settings: concentration: 1 μM, replicates: in singlicate; n = 1
HIPK3 = settings: concentration: 1 μM, replicates: in singlicate; n = 1
HIPK4 = settings: concentration: 1 μM, replicates: in singlicate; n = 1
HPK1 = settings: concentration: 1 μM, replicates: in singlicate; n = 1
[1] = concentration: 1 μM, replicates: in singlicate
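Note: KINOMEscan kinase panel screen.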

CC(=O)Nc1nc2cnc(Nc3cc(NC(=O)c4cccc(CCC#N)c4)ccc3C)nc2s1
%Inh (FLT3): 0% | %Inh (FLT4): 30% | %Inh (FRK): 83% | %Inh (FYN): 4% | %Inh (GAK): 7% | %Inh (GCN2(Kin.Dom.2,S808G)): 0% | %Inh (GRK1): 0% | %Inh (GRK2): 0% | %Inh (GRK3): 0% | %Inh (GRK4): 0% | %Inh (GRK7): 6% | %Inh (GSK3A): 0% | %Inh (GSK3B; [1]): 0% | %Inh (HASPIN): 21% | %Inh (HCK): 21% | %Inh (HIPK1): 15% | %Inh (HIPK2): 20% | %Inh (HIPK3): 6% | %Inh (HIPK4): 5% | %Inh (HPK1): 0%

NC(=O)c1nnc2ccccc2c1N
%Inh (FLT3): 15% | %Inh (FLT4): 5% | %Inh (FRK): 0% | %Inh (FYN): 0% | %Inh (GAK): 24% | %Inh (GCN2(Kin.Dom.2,S808G)): 13% | %Inh (GRK1): 12% | %Inh (GRK2): 67% | %Inh (GRK3): 13% | %Inh (GRK4): 28% | %Inh (GRK7): 0% | %Inh (GSK3A): 5% | %Inh (GSK3B; [1]): 24% | %Inh (HASPIN): 73% | %Inh (HCK): 0% | %Inh (HIPK1): 45% | %Inh (HIPK2): 50% | %Inh (HIPK3): 37% | %Inh (HIPK4): 4% | %Inh (HPK1): 0%

Cc1c(O)cccc1Nc1ccnc2ccc(C(F)(F)F)cc12.Cl [GW466413]
%Inh (FLT3): 0% | %Inh (FLT4): 9% | %Inh (FRK): 79% | %Inh (FYN): 68% | %Inh (GAK): 64% | %Inh (GCN2(Kin.Dom.2,S808G)): 9% | %Inh (GRK1): 14% | %Inh (GRK2): 0% | %Inh (GRK3): 8% | %Inh (GRK4): 0% | %Inh (GRK7): 0% | %Inh (GSK3A): 9% | %Inh (GSK3B; [1]): 0% | %Inh (HASPIN): 34% | %Inh (HCK): 43% | %Inh (HIPK1): 0% | %Inh (HIPK2): 0% | %Inh (HIPK3): 0% | %Inh (HIPK4): 0% | %Inh (HPK1): 3%

CS(=O)(=O)c1ccc(-c2c(-c3ncn[nH]3)sc(N3CCOCC3)c2C#N)cc1
%Inh (FLT3): 0% | %Inh (FLT4): 0% | %Inh (FRK): 8% | %Inh (FYN): 0% | %Inh (GAK): 0% | %Inh (GCN2(Kin.Dom.2,S808G)): 11% | %Inh (GRK1): 25% | %Inh (GRK2): 26% | %Inh (GRK3): 26% | %Inh (GRK4): 0% | %Inh (GRK7): 43% | %Inh (GSK3A): 0% | %Inh (GSK3B; [1]): 24% | %Inh (HASPIN): 0% | %Inh (HCK): 43% | %Inh (HIPK1): 38% | %Inh (HIPK2): 24% | %Inh (HIPK3): 28% | %Inh (HIPK4): 8% | %Inh (HPK1): 0%

Cc1cccc(-c2nc(Nc3ccncc3)c3ccccc3n2)n1 [GW855857]
%Inh (FLT3): 0% | %Inh (FLT4): 1% | %Inh (FRK): 15% | %Inh (FYN): 13% | %Inh (GAK): 0% | %Inh (GCN2(Kin.Dom.2,S808G)): 0% | %Inh (GRK1): 0% | %Inh (GRK2): 0% | %Inh (GRK3): 0% | %Inh (GRK4): 0% | %Inh (GRK7): 0% | %Inh (GSK3A): 4% | %Inh (GSK3B; [1]): 0% | %Inh (HASPIN): 26% | %Inh (HCK): 11% | %Inh (HIPK1): 41% | %Inh (HIPK2): 0% | %Inh (HIPK3): 0% | %Inh (HIPK4): 19% | %Inh (HPK1): 9%

COc1cc2nccc(Nc3ccc(NC(=O)c4ccc(C)cc4)c(O)c3)c2cc1OC.Cl [GW440132]
%Inh (FLT3): 0% | %Inh (FLT4): 0% | %Inh (FRK): 25% | %Inh (FYN): 17% | %Inh (GAK): 11% | %Inh (GCN2(Kin.Dom.2,S808G)): 0% | %Inh (GRK1): 0% | %Inh (GRK2): 0% | %Inh (GRK3): 29% | %Inh (GRK4): 0% | %Inh (GRK7): 0% | %Inh (GSK3A): 4% | %Inh (GSK3B; [1]): 0% | %Inh (HASPIN): 0% | %Inh (HCK): 0% | %Inh (HIPK1): 6% | %Inh (HIPK2): 0% | %Inh (HIPK3): 0% | %Inh (HIPK4): 3% | %Inh (HPK1): 24%

COc1ccc(C2=C(Nc3cccc(C(=O)O)c3)C(=O)NC2=O)cc1 [SB-390765]
%Inh (FLT3): 23% | %Inh (FLT4): 15% | %Inh (FRK): 0% | %Inh (FYN): 0% | %Inh (GAK): 8% | %Inh (GCN2(Kin.Dom.2,S808G)): 0% | %Inh (GRK1): 30% | %Inh (GRK2): 0% | %Inh (GRK3): 50% | %Inh (GRK4): 14% | %Inh (GRK7): 12% | %Inh (GSK3A): 7% | %Inh (GSK3B; 1 µM): 31% | %Inh (HASPIN): 28% | %Inh (HCK): 8% | %Inh (HIPK1): 8% | %Inh (HIPK2): 16% | %Inh (HIPK3): 21% | %Inh (HIPK4): 21% | %Inh (HPK1): 0%

Cl.NC(=O)c1cccc(Nc2nccc(Nc3ccc(Oc4cccc(Cl)c4)c(Cl)c3)n2)c1 [GW659008]
%Inh (FLT3): 54% | %Inh (FLT4): 0% | %Inh (FRK): 24% | %Inh (FYN): 59% | %Inh (GAK): 43% | %Inh (GCN2(Kin.Dom.2,S808G)): 11% | %Inh (GRK1): 0% | %Inh (GRK2): 0% | %Inh (GRK3): 18% | %Inh (GRK4): 15% | %Inh (GRK7): 0% | %Inh (GSK3A): 0% | %Inh (GSK3B; [1]): 0% | %Inh (HASPIN): 0% | %Inh (HCK): 72% | %Inh (HIPK1): 0% | %Inh (HIPK2): 0% | %Inh (HIPK3): 0% | %Inh (HIPK4): 0% | %Inh (HPK1): 37%

Cc1cccc(-c2nc(C)cc(Nc3ccncc3)n2)n1 [GSK257997]
%Inh (FLT3): 5% | %Inh (FLT4): 13% | %Inh (FRK): 0% | %Inh (FYN): 36% | %Inh (GAK): 0% | %Inh (GCN2(Kin.Dom.2,S808G)): 0% | %Inh (GRK1): 0% | %Inh (GRK2): 0% | %Inh (GRK3): 0% | %Inh (GRK4): 0% | %Inh (GRK7): 0% | %Inh (GSK3A): 27% | %Inh (GSK3B; [1]): 17% | %Inh (HASPIN): 31% | %Inh (HCK): 0% | %Inh (HIPK1): 0% | %Inh (HIPK2): 0% | %Inh (HIPK3): 7% | %Inh (HIPK4): 0% | %Inh (HPK1): 34%

C[C@@H]1CCCCN1c1cc(-c2ccc3c(N)n[nH]c3c2)nc(N)n1 [GSK2258759]
%Inh (FLT3): 0% | %Inh (FLT4): 0% | %Inh (FRK): 5% | %Inh (FYN): 19% | %Inh (GAK): 14% | %Inh (GCN2(Kin.Dom.2,S808G)): 0% | %Inh (GRK1): 0% | %Inh (GRK2): 0% | %Inh (GRK3): 0% | %Inh (GRK4): 0% | %Inh (GRK7): 0% | %Inh (GSK3A): 3% | %Inh (GSK3B; [1]): 3% | %Inh (HASPIN): 14% | %Inh (HCK): 0% | %Inh (HIPK1): 0% | %Inh (HIPK2): 0% | %Inh (HIPK3): 14% | %Inh (HIPK4): 0% | %Inh (HPK1): 28%
